Shown are actives, neighbours in structure and some others; about 0.99% of the full set was active somewhere.
TRHR enhancer: allosterically enhances the human TRH receptor | TRHR cells, fluo-8 calcium fluorescence, EC20 TRH enhancement | enhancement, % at 2 µM | hit rate 0.66% among 360,000; in the data active = enhancement above about 30%; also: 0% is about no effect
Target sequence (P34981 whole entry, looked up): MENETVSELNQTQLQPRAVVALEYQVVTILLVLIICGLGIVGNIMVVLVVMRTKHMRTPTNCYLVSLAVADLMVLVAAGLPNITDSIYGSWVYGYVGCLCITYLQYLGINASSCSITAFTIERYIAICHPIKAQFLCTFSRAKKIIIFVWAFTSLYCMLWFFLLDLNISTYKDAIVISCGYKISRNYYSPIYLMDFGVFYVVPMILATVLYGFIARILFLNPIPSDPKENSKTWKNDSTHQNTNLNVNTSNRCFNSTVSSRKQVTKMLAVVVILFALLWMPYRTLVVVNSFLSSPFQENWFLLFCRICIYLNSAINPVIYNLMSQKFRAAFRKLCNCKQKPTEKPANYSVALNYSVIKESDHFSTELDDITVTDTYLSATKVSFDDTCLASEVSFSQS
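TRHR-expressing cells loaded with fluo-8 calcium dye were read kinetically (ex 480/em 530) during compound addition, then stimulated with an EC20 of TRH (10 nM final). Enhancement of the Gq-mediated intracellular calcium response was scored.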
TRPML1 blocker: inhibitors of human TRPML1 channel. TRPML1-inducible cells, Ca2+ dye fluorescence, FDSS; stronger effect = lower value; inhibition of EC80 agonist-evoked calcium signal. activity change, negative = inhibition, % (test concentration not listed). hit rate 0.02% among 390,000; in the data active = activity change below about -50%; inconclusive = between about -30% and that limit;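 also: stimulus is agonist 54-4 at its EC80 concentration; % is scaled to controls: 0 for no effect and ±100 for the full control effect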
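Calcium fluorescence in TRPML1-DL cells induced overnight with Tet: a 110 s read after compound pin addition, then a 110 s antagonist read after challenge with 54-4 at 4 uM final (EC80).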
TRHR ag: agonists of human TRH receptor; P34981; TRHR cells, calcium flux fluo-8, FDSS agonist mode; activation, % at 2 µM; hit rate 0.18% among 360,000; in the data active = activation above about 30%; also: 0% is about no effect
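Agonist-mode FDSS calcium read (Ex 480/Em 530, 1 s cycles) in 1536-well TRHR cells with fluo-8 dye, after 10-cycle baseline and 23 nL compound addition; TRH at EC20 (10 nM final) added afterwards for the enhancer phase.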
TRPML1 agonist: human mucolipin-1 channel agonism; TRPML1-expressing cells, Ca2+ dye fluorescence, FDSS; hit rate 0.12% among 410,000; activation, % (test concentration not listed); in the data active = activation above about 50%; inconclusive = mostly about 30% to 49%; also: 0% is about no effect
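In this qHTS format, compounds were pin-transferred onto Ca8-dye-loaded TRPML1-DL cells induced with Tet overnight, and intracellular Ca2+ fluorescence was recorded kinetically for 110 s after a 10 s baseline. A subsequent 4uM final 54-4 (EC80) addition followed by a second 110 s read served as the antagonist phase.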
TRPV1 PAM: enhances activation of the human vanilloid receptor TRPV1; Q8NER1; TRPV1-expressing cells, Fluo-8 calcium influx, capsaicin EC20 potentiation; potentiation, % at 8.33 µM; hit rate 0.02% among 320,000; AID 540277; in the data active = potentiation above about 80%; inconclusive = between about 30% and that limit; also: 0% is about no effect
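Fluo-8 calcium influx in TRPV1-expressing cells, kinetic read (ex 480/em 520 nm). Compound added and read 3 min for agonist activity, followed by capsaicin at EC20 final and 2 min further read for enhancement.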
TRPV1 ag: agonists of human vanilloid receptor 1 (TRPV1) | Q8NER1 | TRPV1-expressing cells, Fluo-8 calcium influx, agonist mode | activation, % at 8.33 µM | hit rate 0.19% among 320,000; in the data active = activation above about 80%; inconclusive = between about 30% and that limit; also: 0% is about no effect
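TRPV1-expressing cells were cultured overnight at 35.5C and loaded with Fluo-8 calcium dye for 40 to 90 min at room temperature. After a 10 s baseline, compound was added and calcium influx was read kinetically for 3 min (ex 480/em 520 nm).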
Numbers without * were called inactive; ? = inconclusive; · = not tested or not shown.

SMILES	TRHR enhancer	TRPML1 blocker	TRHR ag	TRPML1 agonist	TRPV1 PAM	TRPV1 ag
COc1ccc(-c2cc(C(F)(F)F)nc(SCC(=O)NCc3ccc(F)cc3)n2)cc1	8	23	1	0	·	·
Cc1cc(C)n2nc(C(=O)N3CCCC(Nc4ccc(C(C)C)cc4)C3)cc2n1 (stereo not given)	-3	-3	0	-1	-2	86*
CCCOc1cc(N(CC)CC)ccc1/C=C(/C#N)c1nc2ccc(C)cc2[nH]1	9	32	32*	?	-10	?
CCN(C(=O)COC(=O)Cc1coc2cc(C)ccc12)c1c(N)n(Cc2ccccc2)c(=O)[nH]c1=O	-1	-8	0	0	-3	-1
CCOC(=O)c1cc(C(=O)OCC)c(=O)[nH]c1C	1	2	-1	0	1	-2
O=C(Cn1cc(CNCc2ccccc2)nn1)Nc1cc(C(F)(F)F)ccc1Cl	3	·	0	·	·	·
C=CCOc1c(Br)cc(CNc2ccc3[nH]c(=O)[nH]c3c2)cc1OCC	-4	11	0	0	-1	87*
Oc1ccc(Cl)cc1C1C=C(c2ccc3c(c2)OCO3)NC(c2ccc(Cl)cc2)N1 (stereo not given)	·	·	·	3	·	·
O=c1c2cccnc2[nH]c(=S)n1Cc1ccccc1	32*	-20	0	0	13	-1
CCN1C(=O)/C(=C/c2ccc(N3CCCC3)cc2)NC1=S	18	-16	111*	64*	-5	?
CCCCNC(=O)N1CCC(CCC(=O)N(C)Cc2ccccc2)CC1	-6	-5	0	1	-21	0
CCOC(=O)c1[nH]c(C)c(C(=O)c2ccc(C)cc2)c1C	-12	1	-2	2	0	90*
O=C(NCc1nc(-c2ccccc2)no1)Nc1ccc(F)cc1	40*	34	0	2	-4	?
Cc1nc2c(cnn2-c2ccccc2Cl)c(=O)n1-c1ccc(C(C)C)cc1	-2	-11	1	94*	?	0
O=C(CCC(=O)Nc1ccccc1)N/N=C/c1ccco1	38*	1	0	0	-1	2
COc1ccc(C2(CNC(=O)C(=O)Nc3ccc(F)cc3)CCCC2)cc1OC	32*	-14	1	0	·	·
Cc1ccc(S(=O)(=O)NCC(=O)NC2CCCC2)cc1	-1	1	0	0	-9	-3
O=C(COC(=O)c1ccc(Cl)cc1[N+](=O)[O-])NC(=O)c1ccccc1	-3	4	1	0	-17	15
CC(C)(O)C#Cc1ccc(C(=O)N2CCN(c3ccccc3)CC2)cc1	34*	18	1	1	0	5
CCOc1ccccc1N(CC)C(=O)c1cc2c(=O)n(CC)c3ccccc3c2s1	50*	46	0	3	·	·
CCOc1ncccc1C(=O)OCC(=O)NCCc1ccccc1	31*	30	0	1	8	-5
COc1ccccc1N1N=C(c2ccc([N+](=O)[O-])cc2)CC1c1ccccc1 (stereo not given)	2	-16	24	69*	9	6
Cc1ccc(C(=O)O)cc1NCc1ccncc1	30*	-16	1	0	-4	3
CNc1ccc(C=C2c3ccccc3-c3ccccc32)cc1	·	·	·	-1	·	·
COc1ccc(CCNC(=O)C23CN(Cc4ccccc4)CC2C(c2cccc([N+](=O)[O-])c2)=NO3)cc1 (stereo not given)	0	-3	0	0	-7	4
SMILES	TRHR enhancer	TRPML1 blocker	TRHR ag	TRPML1 agonist	TRPV1 PAM	TRPV1 ag
COc1cc(-c2oc3ccc(C)cc3c(=O)c2O)cc(OC)c1OC	-2	12	9	4	·	·
COc1ccc(C(=O)Oc2ccc(C3NC(=O)c4c(sc5c4CCN(C)C5)N3)cc2OC)cc1 (stereo not given)	7	7	50*	6	·	·
O=C(Cn1c(=O)oc2ccccc21)Nc1nnc(N2CCCCCC2)s1	30*	-1	-1	-1	-10	-4
COc1ccc(/C=N\NC(=O)CCN2CCN(c3ccccc3)CC2)cc1OC	0	14	0	0	6	-1
CC1(Cc2cn(CCC#N)c3ccccc23)OCCO1	1	23	0	3	14	-1
CSc1nnc2c3c4c(sc3nc(-n3nc(C)cc3C)n12)COC(C)(C)C4	11	10	-1	0	5	80*
C[N+]1(CC(=O)c2ccc(Oc3ccccc3)cc2)CCOCC1	·	·	·	0	·	·
COc1ccc(CNC(=O)CCCc2ccccc2)cc1	-1	12	0	0	·	·
C/C=C1\COC(C(=O)NC)(C(F)(F)F)C=C1C=C1CCCCC1 (stereo not given)	·	6	·	1	·	·
COc1cc2c(NC3CCN(C)CC3)nc(N3CCCCC3)nc2cc1OCCOCCN1CCCC1	·	·	·	0	·	·
O=C(COC(=O)c1ccc(F)cc1)NCC1CCCCC1	·	4	·	2	·	·
O=C(N/N=C/c1ccc(OC(=O)c2ccccc2Cl)cc1)c1ccccn1	31*	-2	0	-1	4	14
CN(C)c1ccc(N=Nc2ccnc3ccccc23)cc1	·	·	·	-1	·	·
CCCCNc1c(N2CCN(C(=O)OCC)CC2)c(=O)c1=O	-2	5	0	-1	9	0
O=C(C[n+]1ccccc1Br)c1ccc(O)c(O)c1	·	·	·	-1	·	·
CCOC(=O)c1c(C)oc2nc(C)nc(NCCCN3CCN(c4ccccc4)CC3)c12	1	4	-1	1	·	·
Cc1cccc(C)c1NC(=O)CSc1nc2ccccc2c2nc(CCc3c(C)n[nH]c3C)nn12	1	-4	0	0	·	·
CN(C)C(=O)COC(=O)c1ccccc1OCC(=O)Nc1ccc(Br)cc1	·	·	·	0	·	·
Cc1ccc(NC(=O)c2c(C)oc3ncn(CC(C)C)c(=O)c23)nc1	31*	?	-2	1	·	·
CCOC(=O)Cc1csc(NS(=O)(=O)c2cccc([N+](=O)[O-])c2)n1	36*	27	0	0	3	0
COc1ccc(C(=O)Nc2ncc(C)s2)cc1S(=O)(=O)N1CCOCC1	32*	-5	2	1	7	0
CC(C)(C)c1ccc(/C=C/C(=O)N2CCCCC2)cc1	4	-9	-1	1	-20	94*
CN(C)c1ccc(-c2nnc(SCC(=O)NCc3ccco3)n2C)cc1	·	·	·	-1	·	·
CC(O)CN(CC(C)O)c1ccc2c(c1)Cc1cc([N+](=O)[O-])ccc1-2 (stereo not given)	·	6	·	83*	·	·
COc1cc(NC(=O)c2ccccn2)cc(OC)c1OC	30*	-9	0	0	-10	6
